Assay results from PubChem BioAssay (NCI).
This is part of a sample that, as a whole, favours compounds with a hit. Of some 83,000 tested, about 20% had one in any assay.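 Growth was measured after 48 h exposure to one concentration of compound in 96-well plates. Values under 10 count as active.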 Calls of active or inactive are those of the source.

Key:
Assay in all cases: NCI-60 one-dose screen, 48 h (100 = growth as untreated, 0 = no growth, -100 = all killed)
Settings in all cases: 10 µM unless noted
SR leukemia = system: SR leukemia
RPMI-8226 leukemia = system: RPMI-8226 leukemia
OVCAR-8 ovarian = system: OVCAR-8 ovarian
SK-OV-3 ovarian = system: SK-OV-3 ovarian
IGROV1 ovarian = system: IGROV1 ovarian
OVCAR-3 ovarian = system: OVCAR-3 ovarian
HS 578T breast = system: HS 578T breast
NCI/ADR-RES ovarian = system: NCI/ADR-RES ovarian
OVCAR-5 ovarian = system: OVCAR-5 ovarian
OVCAR-4 ovarian = system: OVCAR-4 ovarian

Measured: growth

NC(=O)NCC1CCCCC1
inactive: SR leukemia 99.4% | RPMI-8226 leukemia 108% | OVCAR-8 ovarian 114% | SK-OV-3 ovarian 109% | IGROV1 ovarian 101% | OVCAR-3 ovarian 109% | HS 578T breast 112% | NCI/ADR-RES ovarian 95.1%

C=C1C(=O)O[C@H]2[C@H]1CC/C(COC(=O)NCc1cc3ccccc3[nH]1)=C\CC[C@@]1(C)O[C@@H]21
active: SR leukemia -2.88% | RPMI-8226 leukemia -32.8% | OVCAR-4 ovarian -0.221% | IGROV1 ovarian -20.5% | OVCAR-3 ovarian -54.4%
inactive: OVCAR-5 ovarian 26.2% | SK-OV-3 ovarian 86.7% | HS 578T breast 79.3% | NCI/ADR-RES ovarian 71.4%

Cc1cc2nc3c4cc(O)ccc4n(CCN(C)C)c3nc2cc1C
active: SR leukemia 8.05% | RPMI-8226 leukemia -11.2% | OVCAR-8 ovarian -18.6% | OVCAR-4 ovarian 4.91% | SK-OV-3 ovarian -2.47% | IGROV1 ovarian -26.4% | OVCAR-3 ovarian 3.66% | NCI/ADR-RES ovarian -40.2%
inactive: HS 578T breast 14.1%

Fc1ccc(NCc2nnc(-c3ccc(Cl)cc3)o2)cc1
inactive: SR leukemia 71.1% | RPMI-8226 leukemia 54.1% | OVCAR-8 ovarian 79.9% | SK-OV-3 ovarian 81.5% | IGROV1 ovarian 51.6% | OVCAR-3 ovarian 79.6% | HS 578T breast 84.6% | NCI/ADR-RES ovarian 90.6%

Cn1cc(-c2csc(-c3cn(CCCN4CCCCC4)c4ccc(F)cc34)n2)c2cccnc21
inactive: SR leukemia 65.9% | RPMI-8226 leukemia 69.2% | OVCAR-8 ovarian 95.3% | OVCAR-4 ovarian 92.8% | SK-OV-3 ovarian 99.3% | IGROV1 ovarian 85.2% | HS 578T breast 82.5% | NCI/ADR-RES ovarian 89.5%

Cc1ccc(Nc2c(C(N)=O)cnc3ccc(S(=O)(=O)Nc4cc(C)on4)cc23)cc1
inactive: SR leukemia 101% | RPMI-8226 leukemia 103% | OVCAR-8 ovarian 97.9% | SK-OV-3 ovarian 107% | IGROV1 ovarian 101% | OVCAR-3 ovarian 103% | HS 578T breast 104% | NCI/ADR-RES ovarian 101%

COc1ccccc1-n1cnc(N)c1C(=O)c1cc(OC)c(OC)c(OC)c1
active: OVCAR-3 ovarian -21.3% | HS 578T breast -12.8%
inactive: SR leukemia 30.2% | RPMI-8226 leukemia 30.9% | OVCAR-5 ovarian 79.1% | OVCAR-4 ovarian 65.9% | SK-OV-3 ovarian 48.2% | IGROV1 ovarian 45.5% | NCI/ADR-RES ovarian 55.1%

CC(C)=CCC/C(C)=C/CC/C(C)=C/CC/C(C)=C/CSC[C@H](NC(=O)CCCCCN1CCN(C)CC1)C(=O)NC1CCCCC1
active: SR leukemia 2.5%
inactive: RPMI-8226 leukemia 63.4% | OVCAR-8 ovarian 90.3% | SK-OV-3 ovarian 96.5% | IGROV1 ovarian 80.6% | OVCAR-3 ovarian 91.1% | HS 578T breast 95.7% | NCI/ADR-RES ovarian 86.9%

CC1(C)C(=O)/C(=C\c2ccco2)C[C@]2(C)[C@H]3CC[C@@H]4[C@@H](C(=O)/C=C/c5ccco5)CC[C@@]4(C)[C@]3(C)CC[C@@H]12
inactive: SR leukemia 71% | RPMI-8226 leukemia 75.5% | OVCAR-8 ovarian 80.5% | SK-OV-3 ovarian 109% | IGROV1 ovarian 96.2% | OVCAR-3 ovarian 95.2% | HS 578T breast 77.8% | NCI/ADR-RES ovarian 95.1%

CN1CCN(CC#CCn2c3c(c4ccccc42)C[C@]2(C)[C@H]4CC[C@@H]5[C@H]6[C@H]7OC(=O)[C@@]6(CCC7(C)C)CC[C@@]5(C)[C@]4(C)CC[C@H]2C3(C)C)CC1
active: SR leukemia 0.535%
inactive: RPMI-8226 leukemia 59.2% | OVCAR-8 ovarian 60.3% | SK-OV-3 ovarian 106% | IGROV1 ovarian 90.9% | OVCAR-3 ovarian 80.2% | HS 578T breast 101% | NCI/ADR-RES ovarian 77%

O=C(CI)Nc1ccc(O)c2ccccc12
inactive: OVCAR-4 ovarian 26.6% | SK-OV-3 ovarian 77.5% | HS 578T breast 33.2%
active: SR leukemia -1.5% | RPMI-8226 leukemia -18.8% | OVCAR-8 ovarian -22.9% | IGROV1 ovarian -15.5% | NCI/ADR-RES ovarian -15.1%

CCc1ccc(-c2ccc(Nc3ccccc3)nn2)cc1S(N)(=O)=O
active: SR leukemia 9.58%
inactive: RPMI-8226 leukemia 27.8% | OVCAR-5 ovarian 93% | OVCAR-4 ovarian 87.1% | SK-OV-3 ovarian 96.8% | IGROV1 ovarian 106% | OVCAR-3 ovarian 63.8% | HS 578T breast 84.1% | NCI/ADR-RES ovarian 85.6%

COc1cc2ncnc(Nc3ccc(Oc4ccnc(C)c4)c(C)c3)c2cc1NC(=O)CC1CCSS1 (centres undefined)
active: SR leukemia -37.6% | RPMI-8226 leukemia -18.6% | OVCAR-4 ovarian 6.57% | SK-OV-3 ovarian -86.9% | OVCAR-3 ovarian -81.4% | HS 578T breast -7.37%
inactive: OVCAR-5 ovarian 45.2% | IGROV1 ovarian 20.6% | NCI/ADR-RES ovarian 31.9%

CC(=O)Cc1nsc(NC(=O)c2ccoc2COc2ccccc2)n1
inactive: SR leukemia 104% | RPMI-8226 leukemia 88.6% | OVCAR-8 ovarian 103% | SK-OV-3 ovarian 111% | IGROV1 ovarian 95.9% | OVCAR-3 ovarian 111% | HS 578T breast 107% | NCI/ADR-RES ovarian 99.1%

O=C1/C(=C\c2ccco2)SC(=S)N1CCc1ccc(O)cc1
inactive: SR leukemia 95.7% | RPMI-8226 leukemia 83.1% | OVCAR-8 ovarian 102% | OVCAR-4 ovarian 90.3% | SK-OV-3 ovarian 100% | IGROV1 ovarian 94.6% | OVCAR-3 ovarian 105% | NCI/ADR-RES ovarian 103%

Fc1ccc2c(c1)c(-c1nc(-c3c[nH]c4ncccc34)cs1)cn2CCCN1CCCCC1
inactive: OVCAR-8 ovarian 76.9% | SK-OV-3 ovarian 94.4% | IGROV1 ovarian 45.7% | HS 578T breast 75.1% | NCI/ADR-RES ovarian 74.1%
active: SR leukemia -34.7% | RPMI-8226 leukemia -21.1%

CC[C@]12C=CCN3CC[C@@]4(c5cc([C@H]6CCC(=O)N6)c(OC)cc5N(C)[C@H]4[C@@](O)(C(=O)OC)[C@@H]1OC(C)=O)[C@@H]32
inactive: SR leukemia 92% [2.5 µM] | RPMI-8226 leukemia 114% [2.5 µM] | OVCAR-8 ovarian 103% [2.5 µM] | OVCAR-4 ovarian 104% [2.5 µM] | SK-OV-3 ovarian 91.1% [2.5 µM] | IGROV1 ovarian 103% [2.5 µM] | HS 578T breast 113% [2.5 µM] | NCI/ADR-RES ovarian 107% [2.5 µM]

O=C1NC(c2ccc(Cl)c(Cl)c2)=C/C1=C\c1ccccc1
inactive: SR leukemia 17.1% | RPMI-8226 leukemia 48.3% | OVCAR-5 ovarian 73.2% | SK-OV-3 ovarian 100% | IGROV1 ovarian 59.2% | OVCAR-3 ovarian 50.8% | HS 578T breast 66.3% | NCI/ADR-RES ovarian 83.7%
active: OVCAR-4 ovarian -36.6%

O=C1NC(=Nc2ccc(S(=O)(=O)Nc3nccs3)cc2)S/C1=C\c1coc2ccccc2c1=O
inactive: SR leukemia 88.9% | RPMI-8226 leukemia 101% | OVCAR-5 ovarian 121% | OVCAR-4 ovarian 102% | SK-OV-3 ovarian 91.5% | IGROV1 ovarian 98.1% | OVCAR-3 ovarian 117% | HS 578T breast 90.8% | NCI/ADR-RES ovarian 106%

Cc1cc(Cl)nc(N(CCCNc2ccnc3cc(Cl)ccc23)Cc2ccco2)n1
inactive: OVCAR-5 ovarian 31.9% | OVCAR-4 ovarian 32% | SK-OV-3 ovarian 40.8% | IGROV1 ovarian 15.3% | OVCAR-3 ovarian 35.7% | HS 578T breast 58.8%
active: SR leukemia -13.7% | RPMI-8226 leukemia -28.9% | NCI/ADR-RES ovarian 5.99%

COc1ccc(NC(=O)c2ccoc2COc2ccccc2)cc1
inactive: SR leukemia 88.4% | RPMI-8226 leukemia 91.8% | OVCAR-5 ovarian 95.8% | OVCAR-4 ovarian 101% | SK-OV-3 ovarian 106% | IGROV1 ovarian 91.2% | OVCAR-3 ovarian 109% | HS 578T breast 99.7% | NCI/ADR-RES ovarian 93%

COc1ccc(-c2cc(/C=C/C(=O)c3ccc(OC)c(OC)c3)[nH]n2)cc1
inactive: OVCAR-5 ovarian 48.5% | OVCAR-4 ovarian 32.7% | SK-OV-3 ovarian 49.3% | IGROV1 ovarian 61%
active: SR leukemia -32.7% | RPMI-8226 leukemia -48.4% | NCI/ADR-RES ovarian -0.366%

C[C@H]1[C@@H]2[C@H]3CC[C@@H]4[C@@]5(C)Cc6c([nH]c7ccccc67)C(C)(C)[C@@H]5CC[C@@]4(C)[C@]3(C)CC[C@]23CO[C@]1(C)[C@@H](C(=O)/C=C/c1ccccn1)C3
inactive: SR leukemia 55.6% | OVCAR-8 ovarian 63.3% | OVCAR-5 ovarian 108% | OVCAR-4 ovarian 83.7% | SK-OV-3 ovarian 112% | IGROV1 ovarian 106% | OVCAR-3 ovarian 96.2% | HS 578T breast 87.7% | NCI/ADR-RES ovarian 100%

C/C(=N\NC(=O)C(C)SC(C)C(=O)N/N=C(\C)c1cccnc1)c1cccnc1 (centres undefined)
inactive: SR leukemia 79.6% | RPMI-8226 leukemia 101% | OVCAR-5 ovarian 110% | SK-OV-3 ovarian 109% | IGROV1 ovarian 102% | OVCAR-3 ovarian 114% | HS 578T breast 101% | NCI/ADR-RES ovarian 108%

COc1cc(NC(C)CN(CC(C)C)C(C)C)c2ncccc2c1 (centres undefined)
inactive: SR leukemia 90.2% | RPMI-8226 leukemia 102% | OVCAR-5 ovarian 109% | SK-OV-3 ovarian 101% | IGROV1 ovarian 110% | HS 578T breast 115% | NCI/ADR-RES ovarian 93.3%

CCN1CCN(C(=O)[C@@]2(C)CC[C@]3(C)CC[C@]4(C)C(=CC(=O)[C@@H]5[C@@]6(C)CC[C@H](OCCC#N)C(C)(C)[C@@H]6CC[C@]54C)[C@@H]3C2)CC1
active: SR leukemia 4.19%
inactive: OVCAR-8 ovarian 90.5% | OVCAR-5 ovarian 92.3% | OVCAR-4 ovarian 94.7% | SK-OV-3 ovarian 99.2% | IGROV1 ovarian 95.5% | OVCAR-3 ovarian 100% | HS 578T breast 83.3% | NCI/ADR-RES ovarian 93.3%

Cn1c(=O)c2c(ncn2CCC(=O)Nc2ccc(F)cc2)n(C)c1=O
inactive: SR leukemia 105% | RPMI-8226 leukemia 97.2% | OVCAR-5 ovarian 103% | OVCAR-4 ovarian 111% | SK-OV-3 ovarian 85% | IGROV1 ovarian 112% | OVCAR-3 ovarian 107% | HS 578T breast 103% | NCI/ADR-RES ovarian 106%

COc1cccc(NC(=O)c2sc3nc4c(cc3c2N)C(=O)CCC4)c1
inactive: OVCAR-5 ovarian 50% | OVCAR-4 ovarian 58.9% | IGROV1 ovarian 49.2%
active: SR leukemia 3.01% | RPMI-8226 leukemia 0.464% | SK-OV-3 ovarian -2.7% | OVCAR-3 ovarian -2.17% | NCI/ADR-RES ovarian -31.2%

COc1cc(-c2cc(-c3nc4ccc(F)cc4[nH]3)[nH]n2)cc(OC)c1OC
inactive: SR leukemia 12.6% | SK-OV-3 ovarian 13.3% | IGROV1 ovarian 43.6% | OVCAR-3 ovarian 24%
active: RPMI-8226 leukemia -37.3% | OVCAR-4 ovarian -2.29% | NCI/ADR-RES ovarian -6.05%

Nc1ccc(Cl)cn1
inactive: SR leukemia 113% | OVCAR-8 ovarian 101% | OVCAR-5 ovarian 101% | OVCAR-4 ovarian 97.4% | SK-OV-3 ovarian 93.6% | IGROV1 ovarian 104% | OVCAR-3 ovarian 106% | HS 578T breast 99.7% | NCI/ADR-RES ovarian 98.7%
